Rows were chosen to be rich in hits. Some 3.5% of all compounds tested hit in one or more screens of this group.
FBW7 activator = FBW7 E3 ligase activators, primary screen, biochemical, AlphaScreen, human; F-box/WD repeat-containing protein 7 (Homo sapiens), Q969H0; AlphaScreen FBW7–phospho-cyclin E peptide binding, activator screen; normalized activity (activation), % at 26.1 µM; actives 0.13% (n = 650,000); AID 1259310, 2017; in the data active means normalized activity above about 1.9%;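 further: purified mutant Fbw7 with reduced substrate affinity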
TEAD-YAP inh = TEAD-YAP interaction inhibition, primary screen, TEAD-YAP interaction inhibitor project, luminescence, HEK-TIYL cells; inhibition, % at 9.12 µM; actives 1.4% (n = 640,000); TEAD-Gal4/YAP UAS-luciferase luminescence; in the data active means inhibition above about 32%;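 further: 0% = median of test compound wells and 100% = reference inhibitor wells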
GPR151 ag = activators of human GPR151, primary screen, cell-based, PathHunter beta-arrestin, luminescence | activation, % at 11.2 µM | PathHunter beta-arrestin GPR151 cells | actives 1% (n = 650,000); in the data active means activation above about 4.9%;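 further: 0% = median of compound wells and 100% = cells with positive control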
Target sequence (Q8TDV0 whole entry, looked up): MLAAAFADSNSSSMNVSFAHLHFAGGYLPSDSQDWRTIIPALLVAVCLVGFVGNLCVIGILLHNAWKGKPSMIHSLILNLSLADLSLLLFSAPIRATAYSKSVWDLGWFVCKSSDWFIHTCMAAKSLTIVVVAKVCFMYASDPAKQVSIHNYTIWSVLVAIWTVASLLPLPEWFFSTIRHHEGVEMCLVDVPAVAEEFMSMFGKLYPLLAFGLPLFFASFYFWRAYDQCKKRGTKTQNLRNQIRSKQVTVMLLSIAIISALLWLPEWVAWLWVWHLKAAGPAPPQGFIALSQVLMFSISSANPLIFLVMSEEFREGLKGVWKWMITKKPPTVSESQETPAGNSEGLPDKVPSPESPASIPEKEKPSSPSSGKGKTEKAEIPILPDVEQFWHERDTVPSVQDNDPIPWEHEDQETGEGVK
MITF primary = MITF inhibitors, primary screen, biochemical, AlphaScreen, human | inhibition, % at 2.6 µM | AlphaScreen MITF homodimerization, bead proximity signal | Microphthalmia-associated transcription factor (Homo sapiens), O75030 | actives 0.91% (n = 650,000); in the data active means inhibition above about 50%;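 further: 0% = vehicle wells with protein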
* marks the source's active call; other numbers are inactive results.

SMILES | FBW7 activator | TEAD-YAP inh | GPR151 ag | MITF primary
O=C(Nc1cnc2ccccc2c1)c1ccc(Cl)cc1Cl | 0.1 | 66.1* | -4.3 | 9.5
CCOc1ccc(C(=O)Oc2cc(N)n(S(=O)(=O)c3ccccc3)n2)cc1 | -0.1 | -4.4 | -0.2 | 19.7
COc1ccc(C(=O)NC(=S)Nc2cccc(S(=O)(=O)N3CCOCC3)c2)cc1 | 0.6 | 44.2* | -1.9 | 5.7
CCc1ccc(NC(=O)c2cnn3ccccc23)cc1 | 0.0 | 89.4* | -4.5 | 3.9
Fc1ccc(CN2CCC(N3CCN(Cc4ccccc4)CC3)CC2)cc1 | 0.3 | 11.1 | 0.2 | 43.1
COc1ccc2c(c1)C(=O)NC2CC(=O)NC1(c2ccccc2OC)CCCC1 (stereo not given) | -0.1 | 48.9* | 1.0 | 9.3
C=CCn1c(C)cc(C(=O)COC(=O)c2cccc(O)c2)c1C | 0.0 | 87.0* | -8.9 | -2.9
COc1ccccc1CN1C[C@@H]2C[C@@H](c3cc4ccccc4o3)N3CCC[C@@]23C1=O | 0.0 | 4.2 | 0.2 | -3.0
COc1cc(C(=O)NC2CCCC2)cc(OC)c1OC | 0.2 | 7.2 | -1.0 | 11.6
Cc1nn(C(C)C(=O)NCc2ccccc2Cl)c(=O)c2cc3sccc3n12 (stereo not given) | -0.1 | -9.6 | 0.7 | 13.7
c1ccc(-c2nc(NCCCN3CCOCC3)cc(-c3ccncc3)n2)cc1 | -0.2 | 10.3 | -1.9 | 5.3
CN(C)c1ccc(C(=NO)c2ccc(N(C)C)cc2)cc1 | -0.2 | 21.0 | -0.1 | 7.7
COc1ccc(C(=O)Nc2ccc3c(c2)OCCO3)cc1 | 0.1 | 66.4* | -6.8 | 0.5
COc1cccc(/C=N\NC(=O)c2ccc(C)nc2)c1 | 0.1 | -10.4 | -1.9 | 17.5
CCNc1nccc(Nc2ccc3c(c2)OCO3)n1 | 0.0 | -39.3 | -1.3 | -2.5
Cc1ccc(CN2CCN(C/C=C/C(C)C)CC2CCO)o1 (stereo not given) | 0.2 | -3.2 | -1.4 | 3.1
O=C(CN1C(=O)CCc2ccccc21)NCCc1ccc(Cl)cc1 | -0.1 | -3.7 | -1.0 | -9.4
Cc1ccc(Nc2nc(-c3c(C)nc4cc(C)ccn34)cs2)c(C)c1 | -0.1 | 41.7* | -1.0 | -1.3
COC(=O)C1CC(=O)N(C)C12CCN(CCCc1ccccc1)CC2 (stereo not given) | 0.1 | 3.3 | -0.8 | 0.0
CC1=C(C(=O)Nc2ccc(Br)cn2)C(c2cccs2)C2=C(CC(C)(C)CC2=O)N1 (stereo not given) | 0.1 | 35.3* | 0.0 | -0.5
CC(=O)CC(=O)NC(C)c1ccccc1 (stereo not given) | 0.0 | 13.3 | 2.2 | 2.7
COc1ccc(S(=O)(=O)Nc2cc(C)ccc2OC)cc1 | -0.1 | 58.0* | -0.4 | 1.1
COc1ccc(CCNc2nc(-c3c(C)nn(C)c3C)ncc2C)cc1 | 0.4 | 2.6 | 2.0 | 11.3
Oc1c(C(c2ccncc2)N2CCOCC2)ccc2cccnc12 (stereo not given) | -0.2 | 71.1* | 1.5 | 90.0*
Cc1ccc(-c2csc(NC(=O)c3ccc(S(=O)(=O)N(C)C)cc3)n2)c(C)c1 | 0.1 | 35.3* | 2.6 | 2.7
SMILES | FBW7 activator | TEAD-YAP inh | GPR151 ag | MITF primary
CN1C(=C(C#N)C#N)N(N)c2ccccc21 | 0.1 | -0.8 | -0.7 | 21.1
Cc1cc(C(=O)COC(=O)c2cccc(N(C)C)c2)c(C)n1CC1CCCO1 (stereo not given) | -0.2 | 38.4* | 0.1 | 19.8
O=C(/C=C/c1ccccc1Cl)NCc1ccco1 | 0.0 | -26.8 | -0.3 | 11.4
COC(=O)c1cc(OC)c(OC)cc1NC(=S)NC(=O)c1ccccc1 | -0.1 | 33.4* | -0.8 | -1.4
COc1ccc(-c2nc(Nc3cc(OC)c(OC)c(OC)c3)c3[nH]cnc3n2)cn1 | 0.3 | 57.4* | -0.6 | 12.2
O=C(Nc1cccnc1Cl)c1cnn2c(C(F)(F)F)cc(-c3cccs3)nc12 | -0.4 | -0.2 | -1.2 | 3.0
CCc1c(C(=O)N2CCN(c3cccc(OC)c3)CC2)[nH]c(C)c1C(C)=O | 0.1 | 54.5* | -0.1 | 7.7
O=C1c2ccccc2-c2onc3c(N4CCCCC4)cc(N4CCOCC4)c1c23 | -0.6 | 8.0 | 0.4 | 61.7*
Cc1ccc(C)c(NC(=O)CN(C)C(=O)CCl)c1 | -0.1 | 72.6* | -1.1 | -0.5
Cc1ccccc1Nc1c(C)c(C)nc2ncnn12 | 0.0 | -2.3 | -0.4 | -5.9
O=C(COC(=O)c1cc(O)c(O)c(O)c1)Nc1ccc(F)cc1 | 0.4 | 6.3 | -2.3 | 67.9*
COc1ccc(CCNc2cc(N3CCN(S(C)(=O)=O)CC3)ccc2[N+](=O)[O-])cc1OC | 0.0 | 60.3* | 1.9 | 17.7
Cc1ccsc1C(=O)C1CCCN(Cc2ccc(N3CCNC3=O)cc2)C1 (stereo not given) | 0.2 | 35.5* | -0.1 | -18.9

Screens as filed in PubChem.
